From the supplement of paper PMC8975748
Where a name gives a salt, the structure may show the parent alone.

The compounds below were run on Saccharomyces cerevisiae BY4741 SeMeCo community (assay: z-score of prototroph abundance vs DMSO median; higher = larger share of this subpopulation than in DMSO controls). Details: 10 µM; 24 h; SM minimal medium; subpopulation (auxotrophy): Prototroph.
Procedure: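 Fluorescent four-plasmid SeMeCo (self-establishing metabolically cooperating S. cerevisiae BY4741 community; plasmids pH-mRuby2, pL-mWasabi, pU-eCFP, pM-TagRFP657) was grown 24 h in minimal SM medium with each Selleck FDA-approved drug at 10 µM in 384-well plates. Cells were fixed and imaged by high-content confocal microscopy. For each auxotrophic subpopulation (and the prototroph), a z-score gives the deviation from the DMSO vehicle-control population median.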

**Q.** `O=C(c1ccc(F)cc1)C1CCN(CCn2c(=O)[nH]c3ccccc3c2=O)CC1` [Ketanserin] was tested. Which “z-score of prototroph abundance” value did it give?
**A.** 0.15

**Q.** With `COc1cc(O)c(C(=O)Nc2nc(C(=O)NCCN(C(C)C)C(C)C)cs2)cc1OC` [Acotiamide] as the compound, how does the “z-score of prototroph abundance” value read?
**A.** -0.88

**Q.** `O=C1c2cccc3c2[C@H](CCC3)CN1[C@@H]1CN2CCC1CC2` [Palonosetron HCl] was tested. Which “z-score of prototroph abundance” value did it give?
**A.** 0.21

**Q.** Which “z-score of prototroph abundance” value does the source give for `CC(=O)Oc1ccc(C(=C2CCCCC2)c2ccc(OC(C)=O)cc2)cc1` [Cyclofenil] here?
**A.** 0.79

**Q.** `Cc1cc(CC(C)CC(C)(C)C)n(O)c(=O)c1` (stereo not given) [Piroctone Olamine] was tested. Which “z-score of prototroph abundance” value did it give?
**A.** -16.9

**Q.** With `CCCCNc1ccc(C(=O)OCCN(C)C)cc1` [Tetracaine HCl] as the compound, how does the “z-score of prototroph abundance” value read?
**A.** -0.78

**Q.** How did the “z-score of prototroph abundance” value turn out when `CNCC[C@H](Oc1cccc2ccccc12)c1cccs1` [Duloxetine] was run?
**A.** 0.49

**Q.** With `O=C(Cn1cnnn1)N[C@@H]1C(=O)N2C(C(=O)O)=C(CSc3nncs3)CS[C@H]12` [Ceftezole] as the compound, how does the “z-score of prototroph abundance” value read?
**A.** 0.89

**Q.** For `Cc1onc(-c2ccccc2)c1-c1ccc(S(N)(=O)=O)cc1` [Valdecoxib], which “z-score of prototroph abundance” value is on record?
**A.** 1

**Q.** `C(=C\c1ccccc1)/CN1CCN(C(c2ccccc2)c2ccccc2)CC1` [Cinnarizine] was tested. Which “z-score of prototroph abundance” value did it give?
**A.** -1.14

**Q.** Which “z-score of prototroph abundance” value does the source give for `CN(C)CCC=C1c2ccccc2CCc2ccccc21` [Amitriptyline HCl] here?
**A.** 0.95

**Q.** `Cc1cc(O)c(C(=O)N[C@@H](C(=O)N[C@@H]2C(=O)N3C(C(=O)O)=C(CSc4nnnn4C)CS[C@H]23)c2ccc(O)cc2)cn1` [Cefpiramide sodium] was tested. Which “z-score of prototroph abundance” value did it give?
**A.** -0.28

**Q.** With `Cc1ncc([N+](=O)[O-])n1CC(C)O` (stereo not given) [Secnidazole] as the compound, how does the “z-score of prototroph abundance” value read?
**A.** -0.48

**Q.** `Nc1ccc(/N=N/c2ccccc2)c(N)n1` [Phenazopyridine HCl] was tested. Which “z-score of prototroph abundance” value did it give?
**A.** 2.41

**Q.** Which “z-score of prototroph abundance” value does the source give for `O=C(O)CCC(=O)c1ccc(-c2ccccc2)cc1` [Fenbufen] here?
**A.** -0.31

**Q.** For `CCOC(=O)OC(C)OC1=C(C(=O)Nc2ccccn2)N(C)S(=O)(=O)c2ccccc21` (stereo not given) [Ampiroxicam], which “z-score of prototroph abundance” value is on record?
**A.** 0.81

**Q.** For `CNS(=O)(=O)CCc1ccc2[nH]cc(C3CCN(C)CC3)c2c1` [Naratriptan HCl], which “z-score of prototroph abundance” value is on record?
**A.** 0.15

**Q.** For `CNC1CCCN(c2c(F)cc3c(=O)c(C(=O)O)cn(C4CC4)c3c2OC)C1` (stereo not given) [Balofloxacin], which “z-score of prototroph abundance” value is on record?
**A.** -0.14

**Q.** With `CCc1nn(CCCN2CCN(c3cccc(Cl)c3)CC2)c(=O)n1CCOc1ccccc1` [Nefazodone hydrochloride] as the compound, how does the “z-score of prototroph abundance” value read?
**A.** -1.27

**Q.** For `CC[C@@H]1C(=O)OC[C@@H]1Cc1cncn1C` [Pilocarpine HCl], which “z-score of prototroph abundance” value is on record?
**A.** 0.73

**Q.** `CCC[C@@H]1C[C@@H](C(=O)N[C@@H]([C@H]2O[C@H](SC)[C@H](O)[C@@H](O)[C@H]2O)[C@H](C)Cl)N(C)C1` [Clindamycin HCl] was tested. Which “z-score of prototroph abundance” value did it give?
**A.** -0.3

**Q.** How did the “z-score of prototroph abundance” value turn out when `Cc1onc(-c2ccccc2Cl)c1C(=O)N[C@@H]1C(=O)N2[C@@H]1SC(C)(C)[C@@H]2C(=O)O` [Cloxacillin Sodium] was run?
**A.** -1.62

**Q.** For `O=C1CN(/N=C/c2ccc(-c3ccc([N+](=O)[O-])cc3)o2)C(=O)N1` [Dantrolene sodium hemiheptahydrate], which “z-score of prototroph abundance” value is on record?
**A.** 1

**Q.** `N#Cc1ccc2[nH]cc(CCCCN3CCN(c4ccc5oc(C(N)=O)cc5c4)CC3)c2c1` [Vilazodone HCl] was tested. Which “z-score of prototroph abundance” value did it give?
**A.** -0.4

**Q.** Which “z-score of prototroph abundance” value does the source give for `COc1ccc2cc(C(=O)O)ccc2c1` [6-Methoxy-2-naphthoic acid] here?
**A.** 2.36

**Q.** For `NC(=O)c1cn(Cc2c(F)cccc2F)nn1` [Rufinamide], which “z-score of prototroph abundance” value is on record?
**A.** -0.37

**Q.** `c1ccc(C2CN3CCSC3=N2)cc1` (stereo not given) [Tetramisole HCl] was tested. Which “z-score of prototroph abundance” value did it give?
**A.** 0.24

**Q.** With `CCCCCCCCCCCCCCCC[N+](C)(C)C` [Cetrimonium Bromide (CTAB)] as the compound, how does the “z-score of prototroph abundance” value read?
**A.** -15.6

**Q.** Which “z-score of prototroph abundance” value does the source give for `CN[C@H]1C(=O)N[C@@H]2Cc3ccc(cc3)Oc3cc4cc(c3O[C@@H]3O[C@H](C(=O)O)[C@@H](O)[C@H](O)[C@H]3NC(=O)CCCCCCCCC(C)C)Oc3ccc(cc3Cl)[C@@H](O)[C@@H]3NC(=O)[C@H](NC(=O)[C@@H]4NC(=O)[C@@H](NC2=O)c2cc(cc(O)c2Cl)Oc2cc1ccc2O)c1ccc(O)c(c1)-c1c(O[C@H]2O[C@H](CO)[C@@H](O)[C@H](O)[C@@H]2O)cc(O)cc1[C@@H](C(=O)NCCCN(C)C)NC3=O` [Dalbavancin] here?
**A.** -0.15

**Q.** For `CC(C)N1CCN(c2ccc(OCC3COC(Cn4cncn4)(c4ccc(Cl)cc4Cl)O3)cc2)CC1` (stereo not given) [Terconazole], which “z-score of prototroph abundance” value is on record?
**A.** 1.34

**Q.** `CO[C@@H]1[C@@H](OC(N)=O)[C@@H](O)[C@H](Oc2ccc3c(O)c(NC(=O)c4ccc(O)c(CC=C(C)C)c4)c(=O)oc3c2C)OC1(C)C` [Novobiocin Sodium] was tested. Which “z-score of prototroph abundance” value did it give?
**A.** -1.53

**Q.** Which “z-score of prototroph abundance” value does the source give for `Clc1ccc(COC(Cn2ccnc2)c2ccc(Cl)cc2Cl)c(Cl)c1` (stereo not given) [Miconazole Nitrate] here?
**A.** -8.17

**Q.** How did the “z-score of prototroph abundance” value turn out when `CC(C)Cc1ccc(C(C)C(=O)O)cc1` (stereo not given) [Ibuprofen] was run?
**A.** 3.17

**Q.** Which “z-score of prototroph abundance” value does the source give for `NC[C@H]1O[C@H](O[C@H]2[C@H](O[C@@H]3O[C@H](CO)[C@@H](O)[C@H]3O)[C@@H](O)[C@H](N)C[C@@H]2N)[C@H](N)[C@@H](O)[C@@H]1O` [Ribostamycin Sulfate] here?
**A.** 0.31

**Q.** With `CC(C)COCC(CN(Cc1ccccc1)c1ccccc1)N1CCCC1` (stereo not given) [Bepridil hydrochloride] as the compound, how does the “z-score of prototroph abundance” value read?
**A.** -1.24

**Q.** For `CCn1cc(C(=O)O)c(=O)c2cc(F)c(N3CCN(C)CC3)cc21` [Pefloxacin Mesylate Dihydrate], which “z-score of prototroph abundance” value is on record?
**A.** -0.64

**Q.** `N=C(N)NC(=O)c1nc(Cl)c(N)nc1N` [Amiloride HCl] was tested. Which “z-score of prototroph abundance” value did it give?
**A.** -0.41

**Q.** Which “z-score of prototroph abundance” value does the source give for `COc1ccc2cc3[n+](cc2c1OC)CCc1cc2c(cc1-3)OCO2` [Berberine Sulfate] here?
**A.** -0.5

**Q.** For `CCCCN1CCCC[C@H]1C(=O)Nc1c(C)cccc1C` [Levobupivacaine HCl], which “z-score of prototroph abundance” value is on record?
**A.** 0.73

**Q.** `CN(C)CCC=C1c2ccccc2C=Cc2ccccc21` [Cyclobenzaprine HCl] was tested. Which “z-score of prototroph abundance” value did it give?
**A.** -0.37
